Broadly, the AC50 is the midpoint of the concentration-response curve, whichever way the signal moves.

Results filed as inconclusive are left out. Calls of active or inactive are those of the source. The calls were made as follows, unless noted: active = hit-call score of the fitted dose curve at least 0.9, where 1 is the maximum; inconclusive = response in the unintended direction; inactive = score below 0.9.

Read-out in experiment [1]: solute carrier (SLC22A6), SLC22A6 (gene 9356)
As to the kind of experiment: LTEA_HepaRG_SLC22A6: Life Technologies and Expression Analysis (LTEA) Assay for solute carrier (SLC22A6) using HepaRG (AID 2283653; active = hit-call score of the fitted dose curve at least 0.9, where 1 is the maximum; inactive = score below 0.9). To be noted: mRNA level, 48 h; actives raise or lower the signal. An outline of the steps:
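Read-out is SLC22A6 transcript level by qRT-PCR, normalised to three housekeeping genes and fitted for gain or loss relative to 0.5% DMSO vehicle. Human HepaRG cells received chemicals at up to 100 uM for 48 h.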

Experiment [2] in a line: Tanguay_ZF_120hpf_TRUN_legacy: (Legacy) Oregon State University Tanguay Lab 120 Hour Post-fertilization zebrafish Assay for Truncated Body (AID 2283655). Summed up: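 Truncated body is recorded as a binary endpoint at 120 hpf by brightfield imaging of wild-type 5D larvae. Exposure runs statically from 6 hpf at 28C with 0.64% DMSO; embryos dying earlier are not scored.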

Experiment [3] in a line: Tanguay_ZF_120hpf_NC_legacy: (Legacy) Oregon State University Tanguay Lab 120 Hour Post-fertilization zebrafish Assay for Notochord and Tail Malformation (AID 2283656). An outline of the steps: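 Binary notochord-distortion calls, made by brightfield inspection, form the read-out; activity is fitted in the positive direction against DMSO. Exposure ran statically from 6 to 120 hpf at 28C with 0.64% DMSO.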

Read-out in experiment [4]: solute carrier (SLC10A1), SLC10A1 (gene 6554)
Briefly: LTEA_HepaRG_SLC10A1: Life Technologies and Expression Analysis (LTEA) Assay for solute carrier (SLC10A1) using HepaRG (AID 2283657; active = hit-call score of the fitted dose curve at least 0.9, where 1 is the maximum; inactive = score below 0.9). The settings on record: mRNA level, 48 h; actives raise or lower the signal. Summed up:
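SLC10A1 transcript measured by TaqMan qRT-PCR, housekeeping-normalised, after 48 h chemical treatment of human HepaRG cells. Eight concentrations (half-log, max 100 uM, 0.5% DMSO vehicle) in duplicate; fitted bidirectionally against DMSO baseline.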

Read-out in experiment [5]: matrix metalloproteinase-1 (MMP1), MMP1 (gene 4312)
As to the kind of experiment: LTEA_HepaRG_MMP1: Life Technologies and Expression Analysis (LTEA) Assay for matrix metalloproteinase-1 (MMP1) using HepaRG (AID 2283658; active = hit-call score of the fitted dose curve at least 0.9, where 1 is the maximum; inactive = score below 0.9). To be noted: mRNA level, 48 h; actives raise or lower the signal. An outline of the steps: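 HepaRG, ~100,000 cells/well, 48 h pre-culture; serum-free induction medium; test chemical 8 conc (max 100 uM, half-log), duplicate, 48 h; 0.5% DMSO; qRT-PCR MMP1, housekeeping-normalized; gain/loss fit vs DMSO.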

Experiment [6] in a line: Tanguay_ZF_120hpf_TR_legacy: (Legacy) Oregon State University Tanguay Lab 120 Hour Post-fertilization zebrafish Assay for Touch Response (AID 2283667). Summed up:
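Binary touch-response endpoint in larvae at 120 hpf after static waterborne exposure from embryo stage (28°C, 0.64% DMSO vehicle, 5 uM trimethyltin chloride as positive control); embryos dead at 24 or 120 hpf excluded; fitted as gain versus DMSO.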

Read-out in experiment [7]: Cytochrome P450 (CYP24A1_1), CYP24A1 (gene 1591)
As to the kind of experiment: LTEA_HepaRG_CYP24A1_1: Life Technologies and Expression Analysis (LTEA) Assay for Cytochrome P450 (CYP24A1_1) using HepaRG (AID 2283671; active = hit-call score of the fitted dose curve at least 0.9, where 1 is the maximum; inactive = score below 0.9). The settings on record: mRNA level, 48 h; actives raise or lower the signal. An outline of the steps:
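Differentiated human HepaRG cells were exposed in duplicate for 48 h in serum-free induction medium to eight concentrations (top 100 uM, half-log steps, 0.5% DMSO). CYP24A1 mRNA was quantified by TaqMan qRT-PCR, normalized to ACTB, GAPDH and POLR2A, and fitted bidirectionally versus DMSO.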

The nature of experiment [8]: CCTE_Padilla_ZF_144hpf_TERATOSCORE: (Legacy) CCTE's 144 Hour Post-fertilization zebrafish Assay Teratoscore, Padilla Lab (AID 2283679; active = hit-call score of the fitted dose curve at least 0.9, where 1 is the maximum; inactive = score below 0.9;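 as to AC50: zebrafish embryos with chorions exposed by immersion from 6-8 hpf to 5 dpf with daily renewal; teratogenicity score from eye scoring of death hatching and malformations at 144 hpf; higher score means more developmental defects relative to DMSO baseline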). An outline of the steps:
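Larvae scored by eye at 144 hpf for death, hatching and malformations after a day in clean Hanks'. Before that, daily-renewed exposure at 80 uM (0.4% DMSO, 26C) from roughly 6-8 hpf through 5 dpf, 4 embryos per chemical.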

Experiment [9] can be described thus: Tanguay_ZF_120hpf_ActivityScore_legacy: (Legacy) Oregon State University Tanguay Lab 120 Hour Post-fertilization zebrafish Assay Score for Activity (AID 2283742).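 As to AC50: dechorionated Tropical 5D wild-type zebrafish embryos held singly per well.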 An outline of the steps:
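Binary scoring of mortality and morphology by brightfield at 24 and 120 hpf, summarised into one activity score from 18 components relative to DMSO. Wild-type Tropical 5D zebrafish, chorion removed at 4 hpf, static exposure 6–120 hpf, 28 °C.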

Experiment [10] is described as follows: Tanguay_ZF_120hpf_SWIM_legacy: (Legacy) Oregon State University Tanguay Lab 120 Hour Post-fertilization zebrafish Assay for Swim Bladder Malformation (AID 2283654).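 Also: swim bladder malformation in each larva scored yes or no under brightfield.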 Summed up: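 Scoring is binary for swim bladder defects at 120 hpf, by brightfield inspection of zebrafish larvae. Embryos were exposed singly from 6 hpf after pronase dechorionation, at 28C with 0.64% DMSO; mortality excluded scoring.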

Read-out in experiment [11]: kallikrein-3 (KLK3), KLK3 (gene 354)
As to the kind of experiment: LTEA_HepaRG_KLK3: Life Technologies and Expression Analysis (LTEA) Assay for kallikrein-3 (KLK3) using HepaRG (AID 2283652; active = hit-call score of the fitted dose curve at least 0.9, where 1 is the maximum; inactive = score below 0.9). To be noted: mRNA level, 48 h; actives raise or lower the signal. Summed up: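 KLK3 transcript levels were measured by TaqMan qRT-PCR with normalisation to three housekeeping genes. HepaRG cultures received chemicals for 48 h at up to 100 uM (half-log, 8 points, 0.5% DMSO vehicle), fitted in both directions against DMSO.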

Experiment [12] is described as follows: CEETOX_H295R_MTT_cell_viability: Viability Assessment in the CeeTox HT-H295R MTT Assay (AID 2283718; active = hit-call score of the fitted dose curve at least 0.9, where 1 is the maximum; inactive = score below 0.9). An outline of the steps:
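MTT reduction (0.5 mg/ml, 4 h at 37 C; absorbance at 570 and 650 nm) gave viability as background-corrected percent change versus controls. H295R cells had 48 h forskolin (10 uM) prestimulation, then 48 h chemical exposure at 0.1% DMSO.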

A short description of experiment [13]: STM_H9_OrnCyssISnorm_ratio: Stemina devTOX quickPredict H9 human embryonic stem cell (hESC)-based Assay for Ornithine (ORN):Cystine (CYSS) Ratio (AID 2283714). Summed up: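 Ratio of internal-standard-normalized ornithine to cystine, measured by UPLC-HRMS in spent media from the last 24 h. H9 cells kept pluripotent, dosed 72 h with daily media and compound renewal; DMSO 0.1% serves as baseline.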

As for `Cc1occc1C(=O)Nc1ccc(C(=O)N2CCC(F)(F)/C(=C\C(=O)N3CCC(N4CCCCC4)CC3)c3ccccc32)cc1`, the outcome in experiment [1], in experiment [2], in experiment [3], in experiment [5], in experiment [6] and in [7] was inactive. For the same compound, the result in experiment [8] and in [9] was inactive. Further, in experiment [4], the concentration at half-maximal activity (AC50) is 41.9 µM (active).

As to `Cc1cc(F)ccc1-c1cc(N2CC[C@@H](O)[C@H]2CO)ncc1N(C)C(=O)C(C)(C)c1cc(C(F)(F)F)cc(C(F)(F)F)c1`, the call in experiment [10], in [2], in experiment [3], in experiment [6] and in experiment [9] was inactive. Besides, the AC50 in experiment [8] is 4.05 µM (active).

As for `CCCOC(=O)c1cc(O)c(O)c(O)c1`, the outcome in experiment [11], in experiment [1], in [10], in [2], in [3] and in [4] was inactive. Moreover, the compound was classed as inactive in [5], in experiment [6], in experiment [7] and in experiment [9].

Turning to `O=C1CCC(C2CCCCC2)CC1`, the compound was called inactive in [10], in experiment [2], in [3], in [6] and in [9]. Besides, the AC50 in experiment [8] was 60.4 µM (active).

Take `Cc1ncc(CO)c(CO)c1O`: the call in experiment [10], in experiment [2], in experiment [3], in experiment [6], in [8] and in [9] was inactive.

With `C[C@]12CC[C@@H]3c4ccc(O)cc4CC[C@H]3[C@@H]1CCC2=O`, the call in experiment [10], in experiment [2], in experiment [3], in experiment [6], in experiment [8] and in experiment [12] was inactive. Moreover, the compound was called inactive in experiment [9].

Take `O=C(O)Cc1cc(I)c(Oc2ccc(O)c(I)c2)c(I)c1`: the compound was classed as inactive in experiment [10], in [2], in experiment [3] and in experiment [6]. For the same compound, the concentration at half-maximal activity (AC50) in experiment [8] is 0.101 µM (active); in experiment [9] it was 31.3 µM (active).

Regarding `Cc1cn([C@H]2C[C@H](N=[N+]=[N-])[C@@H](CO)O2)c(=O)[nH]c1=O`, the compound was classed as inactive in experiment [10], in experiment [2], in experiment [3], in [6], in experiment [8] and in experiment [9]. The AC50 in [13] was 4.02 µM (active).

Consider `NC(=O)c1nc(-c2cccc(-c3cc(F)ccc3OCC(F)(F)C(F)(F)F)c2)n[nH]1`, for which the AC50 in experiment [10] was 26.4 µM (active); in [2], 27 µM (active); in experiment [6], 26.6 µM (active); in [8], 1.08 µM (active); in [13] it was 3.99 µM (active); in experiment [9] it was 30.9 µM (active). Moreover, the result in experiment [3] and in [12] was inactive.

Regarding `O=C(O)Cn1c(=O)n(Cc2ccc(Br)cc2F)c(=O)c2ccc(Cl)cc21`, the compound was called inactive in experiment [10], in experiment [2], in [3], in experiment [6], in [12] and in experiment [9].

On to `CCCCCCCCCCCC[N+](C)(C)C`, for which the compound was classed as inactive in experiment [10], in [2], in experiment [3], in [6], in experiment [12] and in experiment [9]. Besides, in experiment [13], the AC50 was 4.73 µM (active).

Turning to `OCCO`, the compound was classed as inactive in [10], in experiment [2], in [3], in [6], in experiment [13] and in [9].

Consider `c1ccc2n[nH]nc2c1`, for which the result in experiment [10], in [2], in experiment [3], in [6], in experiment [8] and in [9] was inactive.

As for `CC[C@H](NC(=O)c1cc(F)ccc1NS(=O)(=O)c1cccc2cccnc12)c1ccccc1`, the outcome in experiment [10], in experiment [2], in experiment [3], in experiment [6], in experiment [8] and in experiment [9] was inactive.

For `O=c1[nH]sc2ccccc12`, the result in experiment [10], in [2], in experiment [3], in [6] and in experiment [9] was inactive. Further, the AC50 in [8] is 16.4 µM (active).

`CC(=O)N1CCN(c2ccc(OC[C@H]3CO[C@](Cn4ccnc4)(c4ccc(Cl)cc4Cl)O3)cc2)CC1`: the outcome in [10], in experiment [2], in [3], in experiment [6], in [12] and in [9] was inactive. The AC50 was 14.3 µM (active) in experiment [8] and 2.35 µM (active) in experiment [13].

With `C[C@]12CC[C@@H]3c4ccc(O)cc4CC[C@H]3[C@@H]1CC[C@H]2O`, the call in experiment [1], in experiment [10], in experiment [2], in [3], in experiment [5] and in experiment [6] was inactive. In addition, the result in [7], in experiment [12] and in experiment [9] was inactive. Besides, the AC50 is 72.6 µM (active) in experiment [4] and 15 µM (active) in experiment [8].

`NCc1cccc(C2CCN(C(=O)c3ccc(C#Cc4ccccc4F)o3)CC2)c1`: the result in [10], in [2], in experiment [3] and in experiment [6] was inactive. Moreover, the AC50 in experiment [8] was 14.5 µM (active); in [9], 31.6 µM (active).

The record behind these values is PubChem BioAssay (EPA / NIEHS).
